Measurements reported in PubChem BioAssay AID1159580 (chemical genetic matrix, 2015).
The whole screen tested about 5,500 compounds, of which about 2,000 (36%) were called active. Another 18% or so got no clear call; they are omitted. This is one part of the list. Unmarked numbers belong to inactive results. Rule as the data show it: active = normalized growth mostly below about 0.91 (no sharp cut-off); inconclusive = no clear call, values can overlap the other calls; inactive = mostly above about 0.92.

Test: chemical genetic growth profiling, strain panel (AID 1159580);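 also: tested at 20 µM; growth read once vehicle control cultures reached saturation at 30 °C; 1 = growth at the plate median or of vehicle wells; lower values mean less growth of the strain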
Conditions: growth OD

SMILES: CC1=CC2C(C(C)C)CCC(C)(O)C2CC1 (stereo not drawn)
- normalized growth (S. cerevisiae deletion strains, locus YJL187C, strain SWE1 (second series), hits give low values): 1.01
- normalized growth (S. cerevisiae deletion strains, locus YJL187C, strain SWE1, hits give low values): 1
- normalized growth (S. cerevisiae deletion strains, locus YJR043C, strain POL32, hits give low values): 0.973
- normalized growth (S. cerevisiae deletion strains, locus YJR066W, strain TOR1, hits give low values): 0.914
- normalized growth (S. cerevisiae deletion strains, locus YKL009W, strain mrt4, hits give low values): 0.994
- normalized growth (S. cerevisiae deletion strains, locus YKL068W, hits give low values): 0.972
- normalized growth (S. cerevisiae deletion strains, locus YKL085W, strain MDH1 (second series), hits give low values): 0.979
- normalized growth (S. cerevisiae deletion strains, locus YKL085W, strain MDH1, hits give low values): 0.979
- normalized growth (S. cerevisiae deletion strains, locus YKL160W, strain elf1, hits give low values): 0.968
- normalized growth (S. cerevisiae deletion strains, locus YKL190W, strain CNB1, hits give low values): 0.994
- normalized growth (S. cerevisiae deletion strains, locus YKR001C, strain vps1, hits give low values): 0.989
- normalized growth (S. cerevisiae deletion strains, locus YKR026C, strain gcn3, hits give low values): 0.993
- normalized growth (S. cerevisiae deletion strains, locus YKR091W, strain srl3, hits give low values): 0.987
- normalized growth (S. cerevisiae deletion strains, locus YLL001W, strain dnm1, hits give low values): 0.947
- normalized growth (S. cerevisiae deletion strains, locus YLL026W, hits give low values): 0.988
- normalized growth (S. cerevisiae deletion strains, locus YLL041C, strain sdh2, hits give low values): 0.995
- normalized growth (S. cerevisiae deletion strains, locus YLR027C, strain aat2, hits give low values): 0.978
- normalized growth (S. cerevisiae deletion strains, locus YLR039C, strain RIC1, hits give low values): 0.913
- normalized growth (S. cerevisiae deletion strains, locus YLR058C, strain SHM2, hits give low values): 0.98
- normalized growth (S. cerevisiae deletion strains, locus YLR102C, strain apc9, hits give low values): 0.989
- normalized growth (S. cerevisiae deletion strains, locus YLR113W, strain HOG1, hits give low values): 0.887
- normalized growth (S. cerevisiae deletion strains, locus YLR221C, strain rsa3, hits give low values): 0.986
- normalized growth (S. cerevisiae deletion strains, locus YLR258W, strain gsy2, hits give low values): 0.971
- normalized growth (S. cerevisiae deletion strains, locus YLR262C, strain YPT6 (second series), hits give low values): 0.81 (active)
- normalized growth (S. cerevisiae deletion strains, locus YLR268W, strain sec22, hits give low values): 0.949
- normalized growth (S. cerevisiae deletion strains, locus YLR320W, strain mms22, hits give low values): 0.966
- normalized growth (S. cerevisiae deletion strains, locus YLR330W, strain CHS5, hits give low values): 0.982
- normalized growth (S. cerevisiae deletion strains, locus YLR342W, strain FKS1, hits give low values): 0.983
- normalized growth (S. cerevisiae deletion strains, locus YLR357W, strain rsc2, hits give low values): 1.08
- normalized growth (S. cerevisiae deletion strains, locus YLR370C, strain arc18, hits give low values): 0.984
- normalized growth (S. cerevisiae deletion strains, locus YLR371W, strain rom2, hits give low values): 1.01
- normalized growth (S. cerevisiae deletion strains, locus YLR384C, strain iki3, hits give low values): 0.991
- normalized growth (S. cerevisiae deletion strains, locus YLR418C, strain cdc73, hits give low values): 0.966
- normalized growth (S. cerevisiae deletion strains, locus YML016C, strain PPZ1, hits give low values): 0.992
- normalized growth (S. cerevisiae deletion strains, locus YML032C, strain rad52, hits give low values): 0.971
- normalized growth (S. cerevisiae deletion strains, locus YML120C, strain ndi1, hits give low values): 0.966
- normalized growth (S. cerevisiae deletion strains, locus YML124C, strain tub3, hits give low values): 0.985
- normalized growth (S. cerevisiae deletion strains, locus YMR058W, strain fet3, hits give low values): 1.01
- normalized growth (S. cerevisiae deletion strains, locus YMR078C, strain ctf18, hits give low values): 0.981
- normalized growth (S. cerevisiae deletion strains, locus YMR125W, strain sto1, hits give low values): 1.02
- normalized growth (S. cerevisiae deletion strains, locus YMR129W, hits give low values): 0.982
- normalized growth (S. cerevisiae deletion strains, locus YMR205C, strain PFK2, hits give low values): 0.949
- normalized growth (S. cerevisiae deletion strains, locus YMR223W, strain ubp8, hits give low values): 0.964
- normalized growth (S. cerevisiae deletion strains, locus YMR231W, strain pep5, hits give low values): 0.994
- normalized growth (S. cerevisiae deletion strains, locus YMR307W, strain GAS1, hits give low values): 0.993
- normalized growth (S. cerevisiae deletion strains, locus YNL067W, strain RPL9B, hits give low values): 1.02
- normalized growth (S. cerevisiae deletion strains, locus YNL071W, strain lat1, hits give low values): 0.876 (active)
- normalized growth (S. cerevisiae deletion strains, locus YNL128W, strain TEP1, hits give low values): 0.962
- normalized growth (S. cerevisiae deletion strains, locus YNL183C, strain NPR1, hits give low values): 0.911
- normalized growth (S. cerevisiae deletion strains, locus YNL209W, strain ssb2, hits give low values): 0.984
- normalized growth (S. cerevisiae deletion strains, locus YNL233W, strain BNI4, hits give low values): 1.01
- normalized growth (S. cerevisiae deletion strains, locus YNL248C, strain rpa49, hits give low values): 1.03
- normalized growth (S. cerevisiae deletion strains, locus YNL250W, strain rad50, hits give low values): 0.952
- normalized growth (S. cerevisiae deletion strains, locus YNL271C, strain bni1, hits give low values): 0.986
- normalized growth (S. cerevisiae deletion strains, locus YNL298W, strain CLA4, hits give low values): 0.983
- normalized growth (S. cerevisiae deletion strains, locus YNL307C, strain MCK1, hits give low values): 0.986
- normalized growth (S. cerevisiae deletion strains, locus YNL322C, strain KRE1 (second series), hits give low values): 0.975
- normalized growth (S. cerevisiae deletion strains, locus YNL322C, strain KRE1, hits give low values): 0.984
- normalized growth (S. cerevisiae deletion strains, locus YNR049C, strain mso1, hits give low values): 0.998
- normalized growth (S. cerevisiae deletion strains, locus YNR052C, strain pop2, hits give low values): 1
- normalized growth (S. cerevisiae deletion strains, locus YOL012C, strain htz1): 1.19
- normalized growth (S. cerevisiae deletion strains, locus YOL147C, strain pex11, hits give low values): 0.982
- normalized growth (S. cerevisiae deletion strains, locus YOR001W, strain rrp6, hits give low values): 0.989
- normalized growth (S. cerevisiae deletion strains, locus YOR061W, strain CKA2, hits give low values): 0.966
- normalized growth (S. cerevisiae deletion strains, locus YOR069W, strain VPS5, hits give low values): 0.989
- normalized growth (S. cerevisiae deletion strains, locus YOR070C, strain gyp1, hits give low values): 0.975
- normalized growth (S. cerevisiae deletion strains, locus YOR080W, strain dia2, hits give low values): 0.993
- normalized growth (S. cerevisiae deletion strains, locus YOR083W, strain WHI5, hits give low values): 0.964
- normalized growth (S. cerevisiae deletion strains, locus YOR106W, strain vam3, hits give low values): 0.997
- normalized growth (S. cerevisiae deletion strains, locus YOR136W, strain idh2, hits give low values): 0.968
- normalized growth (S. cerevisiae deletion strains, locus YOR144C, strain elg1, hits give low values): 0.985
- normalized growth (S. cerevisiae deletion strains, locus YOR184W, strain ser1, hits give low values): 0.933
- normalized growth (S. cerevisiae deletion strains, locus YOR231W, strain MKK1, hits give low values): 0.911
- normalized growth (S. cerevisiae deletion strains, locus YOR265W, strain rbl2, hits give low values): 0.978
- normalized growth (S. cerevisiae deletion strains, locus YOR270C, strain vph1, hits give low values): 0.959
- normalized growth (S. cerevisiae deletion strains, locus YOR290C, strain snf2, hits give low values): 0.997
- normalized growth (S. cerevisiae deletion strains, locus YOR316C, strain cot1, hits give low values): 0.989
- normalized growth (S. cerevisiae deletion strains, locus YPL051W, strain arl3, hits give low values): 0.946
- normalized growth (S. cerevisiae deletion strains, locus YPL078C, strain atp4, hits give low values): 0.957
- normalized growth (S. cerevisiae deletion strains, locus YPL106C, strain sse1, hits give low values): 1
- normalized growth (S. cerevisiae deletion strains, locus YPL240C, strain hsp82, hits give low values): 0.987
- normalized growth (S. cerevisiae deletion strains, locus YPL256C, strain CLN2, hits give low values): 0.915
- normalized growth (S. cerevisiae deletion strains, locus YPR119W, strain clb2, hits give low values): 0.985
- normalized growth (S. cerevisiae deletion strains, locus YPR141C, strain kar3, hits give low values): 0.97
- normalized growth (S. cerevisiae deletion strains, locus YPR163C, strain tif3, hits give low values): 0.99
- normalized growth (S. cerevisiae deletion strains, locus YPR167C, strain met16, hits give low values): 0.987
- normalized growth (S. cerevisiae deletion strains, strain wtn01, hits give low values): 0.964
- normalized growth (S. cerevisiae strains, strain wild type, hits give low values): 0.969
